# Test results taken from PubChem BioAssay AID1347404 (Pan Lab, Icahn School of Medicine at Mount Sinai, 2020).
# In all, about 140,000 compounds went through this assay and about 860 (0.61%) were called active. Only a selection was taken, and actives are over-represented in it overall. Values without a mark were called inactive. Cut-off read from the data, not from the text of the source: active = inhibition above about 25%; inactive = the rest.
# Biological target: E3 ubiquitin-protein ligase RBX1 (Homo sapiens) + Cullin-1 (Homo sapiens) (UniProt P62877+Q13616)
# Assay: blocks human RBX1-Cullin-1 di-ubiquitin formation (AID 1347404)
# Details: in vitro K48 di-Ub FRET, acceptor:donor ratio, 45 min; at 10 µM; stronger effect = higher value
# Sequence of E3 ubiquitin-protein ligase RBX1 (Homo sapiens) + Cullin-1 (Homo sapiens) (P62877 whole entry, looked up): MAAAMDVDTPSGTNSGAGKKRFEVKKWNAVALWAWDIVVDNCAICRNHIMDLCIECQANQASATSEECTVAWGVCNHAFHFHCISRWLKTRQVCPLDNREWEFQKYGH
# Sequence of E3 ubiquitin-protein ligase RBX1 (Homo sapiens) + Cullin-1 (Homo sapiens) (Q13616 whole entry, looked up): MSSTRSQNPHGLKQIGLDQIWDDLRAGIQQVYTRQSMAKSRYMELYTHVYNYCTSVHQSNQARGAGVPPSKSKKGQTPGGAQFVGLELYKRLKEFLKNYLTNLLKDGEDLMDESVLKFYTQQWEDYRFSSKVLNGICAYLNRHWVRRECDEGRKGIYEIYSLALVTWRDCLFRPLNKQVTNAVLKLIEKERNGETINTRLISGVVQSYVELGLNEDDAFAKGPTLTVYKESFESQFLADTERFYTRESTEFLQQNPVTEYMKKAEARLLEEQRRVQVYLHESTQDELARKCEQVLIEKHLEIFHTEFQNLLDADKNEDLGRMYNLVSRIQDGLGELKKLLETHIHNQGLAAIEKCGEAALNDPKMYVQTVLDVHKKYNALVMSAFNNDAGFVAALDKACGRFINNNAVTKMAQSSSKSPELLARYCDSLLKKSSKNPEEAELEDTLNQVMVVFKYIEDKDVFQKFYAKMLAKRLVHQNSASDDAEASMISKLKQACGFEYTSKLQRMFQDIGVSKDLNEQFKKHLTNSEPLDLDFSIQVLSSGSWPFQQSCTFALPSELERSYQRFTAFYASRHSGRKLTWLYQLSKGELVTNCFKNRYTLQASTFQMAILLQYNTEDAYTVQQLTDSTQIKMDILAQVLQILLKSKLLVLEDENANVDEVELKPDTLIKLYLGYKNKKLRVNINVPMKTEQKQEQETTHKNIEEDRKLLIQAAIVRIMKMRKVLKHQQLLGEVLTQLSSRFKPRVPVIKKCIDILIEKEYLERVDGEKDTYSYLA
row,SMILES,inhibition
1,COC(=O)Nc1ccc(S(=O)(=O)N2CCn3c4c(c5cc(C)ccc53)CCCC42)cc1 (stereo unspecified),-2.9%
2,Cc1c(/C=N/NC(=O)CSc2nc3ccccc3s2)c2ccccc2n1C,5.36%
3,O=C(O)c1ccccc1C(=O)Nc1ccc(-c2cn3ccsc3n2)cc1,10.3%
4,O=C(O)CSCC(=O)Nc1nccs1,-17.6%
5,CCN(CC)C(=O)CSc1nc2sc3c(c2c(=O)n1C)CCC3,1.01%
6,Cc1ccccc1OC(C)C(=O)Nc1nccs1 (stereo unspecified),0.702%
7,O=C(NCN1CCN(CNC(=O)c2cccnc2)CC1)c1cccnc1,-0.31%
8,C=C(C)COc1ccc(NC(C)=O)cc1,-3.18%
9,Cc1ccc(N=C/C=C/c2ccc([N+](=O)[O-])cc2)cc1,6.74%
10,O=C(OCc1ccccc1)c1ccc(O)c(O)c1,43% (active)
11,Clc1ccc(COn2nnc3ccccc32)cc1Cl,-0.0969%
12,N#CC1=C2c3ccccc3CCC2C(c2ccco2)=NC1=O (stereo unspecified),42% (active)
13,O=C([O-])c1ccc(C[n+]2c3ccccc3n3nc4c(cc32)c2cccc3cccc4c32)cc1,-16.8%
14,Nc1nc2c(ncn2S(=O)(=O)c2ccc(C(=O)O)cc2)c(=O)[nH]1,7.51%
15,O=C(NC1CCCN(CCc2ccccc2)C1)c1cccc(N2CCOCC2)c1 (stereo unspecified),5.73%
16,CCN1C(=O)C(=Cc2ccc(-c3ccccc3)o2)C(=O)N(CC)C1=S,-2.58%
17,Cc1ccc(OC(=O)c2ccc(Br)cc2Br)c(C)c1,5.25%
18,CCN=C1CC=C(Br)C=C(C(=O)/C=C/c2ccccc2OC)C1=O,101% (active)
19,CCC(NC1CCN(c2nc(C)c3cc(C)c(C)cc3n2)CC1)c1ccncc1 (stereo unspecified),57.6% (active)
20,Cc1ccc(C2Oc3ccccc3C3CC(c4cccs4)=NN32)o1 (stereo unspecified),0.171%
21,C/C(=N\O)c1sc2nc3ccccc3n2c1C,26.5% (active)
22,CCOC(=O)C1=c2s/c(=C/c3ccc(Cl)cc3)c(=O)n2C(=N)C(C(=O)OC)C1c1ccc(Cl)cc1 (stereo unspecified),-2.16%
23,COc1ccc(N2C(S)=C(C#N)C(=O)NC2c2ccc(-c3ccccc3Cl)o2)cc1 (stereo unspecified),24.9%
24,CCCNC(=O)C1CCN(Cc2ccccc2C)CC1,4.05%
25,Cc1[nH]nc2c1C(c1cccc(OCc3ccccc3Cl)c1)C(C#N)C(=N)O2 (stereo unspecified),-9.52%
26,Cc1ccc2nc(CNC(=O)Cn3nnnc3CN3CCC(C)CC3)cn2c1,-3.66%
